# Bioassay records (PubChem)
# NPR1 antag – Natriuretic polypeptide receptor (hNpr1) antagonism - Primary qHTS; HEK293 hNpr1 GloSensor cGMP, ANP-stimulated luminescence; Atrial natriuretic peptide receptor 1 (Homo sapiens), P16066; Potency, µM (series often up to 46.3 µM), usual class: inhibitors; 1.6% of 76,000 active; calls by dose curve; note: nearly all actives have a fitted effect of over 60% in size
#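 HEK293 cells stably expressing human Npr1 and cGMP GloSensor pGS-40F, loaded 2 h with 2% GloSensor reagent, given compound 30 min at room temperature. Luminescence read before and 20 min after 0.1 nM hNppA.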
# FLuc inh – Firefly luciferase inhibition profiling of diverse chemical library using quantitative high-throughput screening. Luciferin 4-monooxygenase (Photinus pyralis), P08659. purified P. pyralis luciferase, luminescence, biochemical. Potency, µM (doses to about 115 µM), actives largely listed as inhibitors. 2.5% of 76,000 active. AID 1347043, 2019; note: nearly all actives have a fitted effect of over 65% in size
#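 Biochemical qHTS: compound (6-point titration) added to 10uM D-luciferin plus 10uM ATP in Tris acetate pH 7.5 buffer with Mg, Tween-20 and BSA, then purified enzyme at 10nM; light output imaged.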
# 3T3 cytotox – Cytotoxic Profiling in NIH 3T3 Cell Line of Diverse Libraries Using Quantitative High-Throughput Screening. 4.3% of 94,000 active. Potency, µM (top dose mostly 96.7 µM), hits mostly inhibitors. NIH 3T3 viability, CellTiter-Glo ATP luminescence, 48-72 h; note: nearly all actives have a fitted effect of over 55% in size
#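 Mouse fibroblast NIH 3T3 cells, 400 per well, received compound via pintool and were incubated for 48 or 72 hr prior to CellTiter-Glo ATP luminescence measurement.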
# HEK cytotox – Cytotoxic Profiling in HEK 293 Cell Line of Diverse Libraries Using Quantitative High-Throughput Screening | Potency, µM (doses to about 115 µM), most hits filed as inhibitors | AID 1345083, 2018 | 6.6% of 94,000 active | HEK 293 viability, ATP luminescence (CellTiter-Glo), 48-72 h; note: nearly all actives have a fitted effect of over 60% in size
#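 250 HEK 293 cells/well; compound by pintool; incubated 48 or 72 hr at 37 degree Celsius; CellTiter-Glo added, 10 min RT, luminescence imaged.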
# A number is an active result; – = inactive; ? = inconclusive; · = no result shown. Shown are actives, neighbours in structure and some others; about 11% of the full set was active somewhere. Unless noted, calls come from the whole dose curve; as a rule, active = well fitted curve in the direction sought with a large enough effect; inconclusive = small, poorly fitted or top-dose-only effect, or another doubt; inactive = no such curve, though single readings can be large; an effect the other way counts as inactive or inconclusive.
SMILES,NPR1 antag,FLuc inh,3T3 cytotox,HEK cytotox
CCOC(=O)C1=CN(CC(=O)Nc2ccc(C)cc2)S(=O)(=O)N=C1C,–,–,–,?
COc1ccc(Nc2cnc3ccc(-c4ccc(OC)nc4)nn23)cn1,–,–,?,?
Cc1ccc(NC(=O)c2ccc3c(c2)N(C)C2CCCCN2C3=O)cc1F (stereo not given),–,?,?,?
COCCOCc1nc(C2CCCCN2C(=O)Nc2cccc(Cl)c2)no1 (stereo not given),–,–,–,–
COCCNc1ncc(-c2cccc(O)c2)c2c1OCC2,–,28µM,–,–
COc1ccc(OC)c(CN2CCCn3nc(C)c(-c4cnccc4C)c32)c1,–,–,89µM,?
CC(=O)Nc1cccc(-c2ncc3c(n2)OCCN(c2ccccc2)C3=O)c1,–,28µM,18µM,–
Cc1cc(C)c(CNC(=O)c2nc(-c3ccccc3C)cc3c2ccn3C(C)C)c(=O)[nH]1,?,–,28.2µM,22.4µM
c1ccc(OCc2cc(CC3(NCc4cccc5c4OCO5)COC3)no2)cc1,–,–,–,?
CCn1nccc1C(=O)NCCn1ccn2nc(-c3ccc(C)c(C)c3)cc2c1=O,–,4µM,–,25µM
COc1ccccc1N1CCN([C@@H]2[C@H](O)[C@H](CO)O[C@@H]2CNC(C)C)CC1,–,–,–,–
O=C(NC1CCCCC1)C1CN(C(=O)c2cccc(C(F)(F)F)c2)CC12CCOCC2 (stereo not given),–,–,–,–
O=C(Nc1ccc(F)cc1F)c1cc(-c2ccc[nH]2)n[nH]1,–,14µM,–,?
Cc1ccc(C2Cn3nnc(C(=O)N4CCC(C(=O)Nc5ccc(F)c(F)c5)CC4)c3CO2)cc1 (stereo not given),–,40µM,–,?
O=C(CCc1c[nH]c2ccccc12)NC1CCCc2c1[nH]c1ccc(F)cc21 (stereo not given),–,–,39.8µM,?
Cn1ncc2c(C(=O)NCc3ccc(F)cc3F)cc(-c3ccc(C(F)(F)F)cc3)nc21,·,·,–,–
CN1C(=O)C2(CCN(Cc3ccsc3)C2)c2ccccc21 (stereo not given),–,–,?,?
CCOC(=O)[C@H]1C[C@]2(CCCCN(CCOC)C2=O)N(C(=O)CC(C)C)[C@H]1c1ccco1,·,·,–,?
CCCNC(=O)Cc1ccc(N(Cc2ccc(F)cc2)C(=O)c2ccco2)cc1,–,–,?,89.1µM
Cc1ccc(C)c(C(=O)NCCn2ccn3nc(-c4cc(C)ccc4C)cc3c2=O)c1,–,–,?,39.8µM
COC(=O)c1cccc(NC(=O)c2ccc3c(c2)N(C)C2CCCCCN2C3=O)c1 (stereo not given),?,?,44.7µM,?
Cc1ccc(-c2cnc([C@@H]3COCCN3CC3CC3)[nH]2)cc1,–,–,–,63µM
OC1(c2ccc(F)cc2)CCN(c2nccc(-c3ccccn3)n2)CC1,–,–,–,?
c1ccc2c(c1)CCN2c1nccnc1OC1CCNC1 (stereo not given),–,–,–,–
COCC(=O)N1CCC2(CCN(Cc3cccc(C)n3)CC2)C(CO)C1 (stereo not given),–,–,–,–
SMILES,NPR1 antag,FLuc inh,3T3 cytotox,HEK cytotox
O=C(NC1CCCC1)c1c(OCC2CC2)cc(=O)n2c1CCOCC2,–,–,–,?
Cc1ccc(S(=O)(=O)Cc2noc([C@@H]3C[C@@H](O)CN3Cc3cccc(OC(F)(F)F)c3)n2)cc1,–,–,?,?
O=C(c1ccc(F)c(Cl)c1)N1CCC2(CC1)CN(C1CCC1)CC2CO (stereo not given),–,–,?,?
CCc1ccccc1CN1CCC2(Cc3ccccc3CNC2=O)C1 (stereo not given),·,·,?,79.4µM
CNC(=O)C1CCCN1c1nccc(Nc2ccccc2F)n1 (stereo not given),·,·,–,–
Cc1ccc(-c2cc(N3CCCN(C(=O)c4sccc4C)CC3)n[nH]2)cc1C,–,?,?,?
COc1cccc(CCC(=O)N2CCCN(c3cc(-c4ccccc4)[nH]n3)CC2)c1,–,–,?,?
CN1CCC(Oc2ccc(C(=O)NCCc3ccccn3)cn2)CC1,–,39.8µM,–,–
CCc1noc(-c2cn(C3CCN(C(=O)c4sccc4C)C3)nn2)n1 (stereo not given),–,–,–,–
CCc1[nH]c2ccc(CNC(=O)Cc3cnc4c(C)cccn34)cc2c1C,7.1µM,?,?,?
C#CCNC(=O)[C@@H]1Cc2c[nH]c3cccc(c23)[C@H](CC(C)C)N1,–,–,100µM,71µM
O=C(Nc1ccc2c(N3CCCC3)ncnc2c1)c1ccccc1Cl,–,?,25µM,?
COCCN[C@@H]1C[C@@H]2c3[nH]c4ccccc4c3C[C@@H](C(=O)OC)N2[C@H](c2ccc(C(F)(F)F)cc2)C1,–,–,44.7µM,35.5µM
CC1(C(=O)NCc2cccnc2)CCCc2cnc(Nc3ccccc3)nc21 (stereo not given),–,–,?,–
COc1ccc(-c2cnc3[nH]cc(CC(=O)Nc4cccc(F)c4)c3c2)cc1,–,–,?,?
CCc1cn(C[C@H](NCC(C)(C)C)C(=O)O)c(=O)[nH]c1=O,–,–,–,–
Cc1cccc(CNC(=O)Cc2ccc(N(Cc3ccc(F)cc3)C(=O)c3ccco3)cc2)c1,–,–,39.8µM,?
CCCCNc1nc2c(s1)C[C@]1(C)CC[C@@H]3[C@H](OC(=O)[C@H]3C)[C@H]1[C@@H]2C,18µM,?,?,?
COC(=O)c1cn([C@H]2CO[C@H]3[C@@H]2OC[C@@H]3NC(=O)C2CC2)nn1,–,–,–,–
NC(=O)c1cccc(-c2ccc3c(n2)CN(Cc2ccc(F)cc2)C(=O)CO3)c1,?,–,?,?
CC(=O)N1CC(CN2C(=O)c3c(c(C)nn3-c3ccccc3)C2C2CC2)C1 (stereo not given),·,·,22µM,?
Cc1cc(Cl)ccc1-c1ccc(C=O)cc1,·,·,?,–
CC(C)N1CCN(C2CCOC3(CCN(S(=O)(=O)c4ccccc4)CC3)C2)CC1 (stereo not given),–,–,–,–
O=C(NCc1ccc(F)cc1)c1ccnc(-c2nnc3ccc(Nc4ccccc4)nn23)c1,–,–,25µM,?
CC1(C)[C@H](Cc2cc(CCO)on2)C[C@@H]1NCc1cccnc1,–,–,–,–
COc1cccc(CN2Cc3nc(Oc4ccccc4)ccc3OCC2=O)c1,–,–,?,?
CC1(CCCCN2CCOCC2)COc2ccc(C(=O)NCc3ccccc3)cc2N1 (stereo not given),–,–,–,?
CC1=C[C@@H](CNCc2cccnc2)[C@H](C(C)C)C[C@H]1Cc1nnc(-c2ccc([N+](=O)[O-])cc2)o1,?,–,32µM,11µM
CSCC(=O)N[C@H]1CCN2C(=O)N(c3ccc(C(C)C)cc3)C(=O)[C@@H]2C1,–,31.6µM,–,–
O=C(c1ccc(F)cc1Cl)N1CCC(n2cc(-c3nc(-c4ccccc4)no3)nn2)CC1,18µM,?,?,?
